Screening data: PubChem BioAssay, National Center for Advancing Translational Sciences (NCATS)
IMPase Li inh: IMPase inhibition in cells with lithium potentiation. CHO-M1 cells, IP1 TR-FRET (IP-One), carbachol + lithium. Potency, µM (doses to about 59.4 µM), inactives show top-dose activity, negative = IMPase inhibition, most hits filed as inhibitors. 210,000 tested, 0.35% active. AID 1457;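 further: IP1 builds up when IMPase is blocked and the TR-FRET signal falls; potency means the concentration at half of the fitted maximal effect; plate controls were basal vehicle for no effect and high inhibitor control for full effect; nearly all actives have a fitted effect of over 50% in size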
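CHO-M1, 2000 cells/well, 16–30 h culture; cpd + low Li+, 30 min 37C; lysis with d2-IP1/Eu-anti-IP1 Ab, 10 min RT; TR-FRET 665/620 ratio and 620 channel; AC50 via Hill.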
IMPase inh: IMPase inhibition in cells; P97697; CHO-M1 cells, IP1 accumulation, HTRF TR-FRET ratio; 120,000 tested, under 10 active; inhibition (IP1 accumulation), % at 46.1 µM; AID 901; active means well fitted curve in the direction sought with a large enough effect in the signal ratio, not every such curve was filed as active; inconclusive means small, poorly fitted or top-dose-only effect, or a change in a side signal; inactive means no such curve, though single readings can be large or run the other way; the % refers to the signal ratio;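 further: cells stimulated with carbachol in lithium chloride buffer; plate controls were DMSO basal wells for no effect and reference inhibitor wells for full effect; higher means more IMPase inhibition seen as more IP1 and lower FRET ratio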
Target sequence (P97697 whole entry, looked up): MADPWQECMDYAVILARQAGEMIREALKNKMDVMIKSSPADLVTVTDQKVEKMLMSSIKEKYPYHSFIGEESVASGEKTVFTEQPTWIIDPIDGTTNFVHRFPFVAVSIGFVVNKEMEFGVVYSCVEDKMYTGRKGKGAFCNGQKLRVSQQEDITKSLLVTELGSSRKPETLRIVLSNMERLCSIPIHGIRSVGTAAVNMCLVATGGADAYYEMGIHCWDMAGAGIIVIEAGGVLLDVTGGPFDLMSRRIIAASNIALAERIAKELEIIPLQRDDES
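In this qHTS, compounds (final up to 46 uM) act on CHO-M1 cells that are then activated through the M1 receptor with carbachol, in pH 7.4 buffer containing 50 mM LiCl, for 30 min. IP1 accumulation is quantified by the IP-One immunoassay.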
HTT aggregate: reduces HttQ103-GFP aggregates in PC12 cells; PC12 HttQ103-GFP aggregates, Acumen cytometry, 40 h; Potency, µM (top dose mostly 46.1 µM), for inactives: top-dose activity change, negative = inhibition, actives largely listed as inhibitors; 220,000 tested, 1.1% active; further: potency means the concentration at half of the fitted maximal effect; on the % scale 0 is the no-effect control and ±100 the full control effect; nearly all actives have a fitted effect of over 60% in size
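Aggregate formation scored by laser-scanning cytometer (488 excitation, 500–530 emission) in lysed PC12 cells expressing Q103-GFP after 100 nM tebufenozide induction; library tested in dose series, with ATPLite reagent added in the multiplex.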
PNC inhibitor: perinucleolar compartment assembly inhibition. PC3M PTB-GFP, PNC prevalence imaging, 16 h; hits give low values. activity change (PNC), negative = inhibition, % at 10 µM. 140,000 tested, 3.1% active;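 active means readout at or below -70, meaning at least 70% loss of cells showing the perinucleolar compartment, a nuclear body marking cancer cells; inconclusive means readout between -30 and a set limit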;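 further: plate controls were DMSO wells for no effect and camptothecin positive control wells for full effect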
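Compounds are pinned in duplicate onto adhered PC3M cells stably expressing GFP-tagged PTB and incubated 16 h at 37 C. Cells are then fixed, nuclei stained with Hoechst, and PNC-positive cells counted.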
NPSR antag: neuropeptide S receptor (human) antagonism, cAMP; Q6W5P4; CHO-NPSR cells, cAMP TR-FRET, antagonist mode; Potency, µM (doses to about 38.3 µM), for the others: at the highest dose activity change, negative = inhibition, usual class: inhibitors; 220,000 tested, 1% active; further: potency means the concentration at half of the fitted maximal effect; on the % scale 0 is the no-effect control and ±100 the full control effect; nearly all actives have a fitted effect of over 50% in size
Target sequence (Q6W5P4 whole entry, looked up): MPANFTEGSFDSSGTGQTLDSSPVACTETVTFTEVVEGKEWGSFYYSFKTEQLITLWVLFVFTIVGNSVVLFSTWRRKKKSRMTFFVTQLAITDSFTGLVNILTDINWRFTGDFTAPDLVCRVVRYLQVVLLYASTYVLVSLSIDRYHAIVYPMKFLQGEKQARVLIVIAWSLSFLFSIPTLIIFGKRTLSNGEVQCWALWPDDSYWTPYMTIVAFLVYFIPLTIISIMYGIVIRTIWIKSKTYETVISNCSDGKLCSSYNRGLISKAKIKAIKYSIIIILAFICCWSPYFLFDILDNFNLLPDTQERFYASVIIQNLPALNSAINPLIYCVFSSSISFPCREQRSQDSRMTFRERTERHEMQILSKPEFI
HTT cytoprotect: protects HTT-Q103 PC12 cells, measured by ATP; 230,000 tested, 0.14% active; Potency, µM (series often up to 56.4 µM), for inactives: cytoprotection (ATP increase), most hits filed as activators; PC12 HTT-Q103 induced, cytoprotection, ATP luminescence, 40 h; further: potency means the concentration at half of the fitted maximal effect; % of control where 0% means no effect; nearly all actives have a fitted effect of over 45% in size
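PC12 cells stably carrying ecdysone-inducible Htt exon 1 (Q103)–GFP were induced with 100 nM tebufenozide (final) alongside library compounds in a dose series. Cytoprotection was scored as retained ATP by ATPlite luminescence.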
An asterisk follows results filed as active; ? = inconclusive; . = no result given; ! = a repeat was not active; [ ] = dose if it differs, or a comment. Compounds with a hit are over-represented: about 3.4% of the library has one in this group of screens. Unless noted, the call rests on the fitted dose curve; in most records, active means well fitted curve in the direction sought with a large enough effect; inconclusive means small, poorly fitted or top-dose-only effect, or another doubt; inactive means no such curve, though single readings can be large; an effect the other way counts as inactive or inconclusive.

SMILES	IMPase Li inh	IMPase inh	HTT aggregate	PNC inhibitor	NPSR antag	HTT cytoprotect
COc1ccc(CCNC(=O)CSc2nnnn2C)cc1OC	2%	.	-3%[9.22 µM]	.	-18%	8%[10 µM]
COCC(=O)N1CCN(c2cccc(Cl)c2)CC1	7%	.	22%	.	15%	-4%[10 µM]
Nc1nc(NC(=O)c2ccco2)nn1-c1ccccc1	-6%[38.3 µM]	-4	-10%	-90*	-19%[46.1 µM]	1%
CC1=CC(=C(c2ccc(N)cc2)c2ccc(N)cc2)C=CC1=N	.	.	7.9µM*	.	.	-62%
CCOc1ccc(Cc2nc(N)nc(N)n2)cc1	5%	-8	-8%	-100*	4%[46.1 µM]	-29%[10 µM]
Cc1cccc(NC(NC(=O)Cc2ccccc2)C(Cl)(Cl)Cl)c1 (stereo not drawn)	14%	14	9%	?	?	-10%[10 µM]
CCCCNC(=O)O/N=C(\N)CS(=O)(=O)C(C)(C)C	.	.	-1%[9.22 µM]	.	2%[7.67 µM]	14%[10 µM]
CCOc1ccc(N2C(=O)CSC2c2ccncc2)cc1 (stereo not drawn)	4%	-4	14%	-100*	-9%[46.1 µM]	0%[10 µM]
C=C1CC2C3C=C(C)C4=CC(=O)CCC4(C)C3CCC2(C)[C@@]1(OC(C)=O)C(C)=O (stereo partly drawn)	.	.	-4%	.	.	5%
Cc1c2c(n3c(nc4ccccc43)c1C#N)N(c1ccccc1)CC2	-1%	.	-5%	-95*	-19%	.
CC(C)(C)NC[C@H](O)CSc1nc(-c2ccc(C(N)=O)s2)cs1	.	.	11%	.	.	29%
Cc1cc(NC(=O)c2c(C)noc2C)no1	.	.	6%[9.22 µM]	.	-15%	16%[10 µM]
COc1ccc(C(=O)N/N=C/c2sc3ccccc3c2O)cc1	19%	.	11µM*	?	-37%	-80%[10 µM]
COc1ccc(S(=O)(=O)N2CCC(N3CCN(c4ccccc4OC)CC3)CC2)cc1	.	.	-4%[9.22 µM]	.	-16%	-9%[10 µM]
O=C(OCC1CO1)C1CCCCC1C(=O)OCC1CO1 (stereo not drawn)	11%	.	.	.	.	-7%
CNC(=O)c1nnsc1S(=O)(=O)c1ccc(Cl)cc1	26%	.	3.2µM*	.	?	-140%
O=Nc1c(-c2c(O)[nH]c3ccccc23)[nH]c2ccccc12	33%	20	.	.	5%[46.1 µM]	1.3µM*!
O=C1NCCN1c1ncc([N+](=O)[O-])s1	7%	-6[20.6 µM]	2%[20.6 µM]	.	.	0.089µM*
Cc1nn(-c2ccccc2)c(Cl)c1CN(C(=O)CCl)c1ccc(Cl)cc1	17%	.	25µM*	12	?	-3%[10 µM]
Nc1ncnc2c1ncn2[C@H]1O[C@@H](C(=O)OCCO)[C@@H](O)[C@H]1O	-5%	.	.	.	.	-18%[10 µM]
O=S(=O)(CCc1ccccc1)c1nc2ccccc2s1	21%	.	.	.	.	?
COc1ccc(C(=O)NCc2oc(-c3ccccc3)cc2C(=O)O)cc1	6%[38.3 µM]	9	3.2µM*	25	-6%[46.1 µM]	-1%[0.074 µM]
CCc1c(C)nc2ncnn2c1Nc1ccc(C(C)=O)cc1	48%[38.3 µM]	-3	7%	-111*	-11%[46.1 µM]	3%
O=c1[nH]n2c(=O)c3c([nH]c2c1N=Nc1cccc(C(F)(F)F)c1)CCCC3	7%	0[1.84 µM]	?	-19	13µM*	14%[10 µM]
O=S1(=O)C=C(Sc2nc3ccccc3s2)c2ccccc21	50%[38.3 µM]	15	4.5µM*	?	10µM*	2µM*
SMILES	IMPase Li inh	IMPase inh	HTT aggregate	PNC inhibitor	NPSR antag	HTT cytoprotect
O=C1C2=CC[C@@H]3C(=O)N(c4ccc(F)cc4F)C(=O)[C@H]3[C@H]2[C@H](O)[C@H]2O[C@H]12	.	.	.	.	.	3.2µM*
CC(=O)N[C@@H](CCC(=O)O)C(=O)O	.	.	8%	.	.	2µM*
c1ccc(CNc2ncncc2-c2ccoc2)cc1	-3%	.	.	.	.	24%
CC(C)c1cc(NC(=O)c2ccccc2)cc(C(C)C)c1O	-6%	.	11µM*	.	-42%	-150%
COc1cc(OC)cc(C(=O)Nn2cc(C(=O)Nc3c(F)cccc3F)c3ccccc3c2=O)c1	1%	.	15%	-113*	-3%	.
COc1ccccc1C(c1nnnn1CC1CCCO1)N1CCC(C(N)=O)CC1 (stereo not drawn)	-4%	-3	-15%	-100*	-7%[46.1 µM]	10%[10 µM]
COC(CNC(=O)c1ccc2c(c1)nc(C)n2-c1ccc(F)c(F)c1)OC	1%	2	16%	-91*	7%	6%[10 µM]
COCCN1Cc2cccc(C(=O)Nc3ccc(S(=O)(=O)N4CCOCC4)cc3)c2C1=O	-1%	.	0%	.	6%	-2%
C=CCC(C)(O)c1ccc(OC)cc1 (stereo not drawn)	3%	.	.	.	.	-30%
CCCCN=Cc1c(C)[nH]n(-c2ccccc2)c1=S	-5%	.	23%	.	-56%	15%
COCCn1c(C)cc(C(=O)COC(=O)c2ccc(Br)o2)c1C	4%	.	1%	.	0%	-31%
COCCn1cc(C(=O)NCCCN2CCC(C)CC2)c2c3ccccc3n(C)c2c1=O	23%[38.3 µM]	-4	-6%	-13	-11%[46.1 µM]	19%[10 µM]
COc1ccc(CCNC(=O)NC2CCCCC2)cc1OC	-3%[38.3 µM]	-1	-13%	-81*	-1%[46.1 µM]	4%[1.9 µM]
CC(=O)c1ccc(Sc2nnnn2-c2ccccc2)c([N+](=O)[O-])c1	14%	.	12%	-6	-16%	6%[10 µM]
CCN(CC)S(=O)(=O)c1ccc(C2=NOC3(C2)N(C)c2ccccc2C3(C)C)cc1 (stereo not drawn)	7%	.	0%	-106*	-9%	.
CN(C)CCNC(=O)C(c1ccccc1)c1ccccc1	.	.	1%[9.22 µM]	.	13%	6%[10 µM]
Cc1cc(C(=O)Nc2nnc(C3CCCCC3)s2)cs1	?	16	2%	-1	-9%[46.1 µM]	7%
Cc1ccc(S(=O)(=O)N(CC(=O)Nc2ccc3c(c2)OCO3)c2cc(Cl)cc(Cl)c2)cc1	.	-11	.	.	.	.
CN1c2ccccc2C(C)(C)C12CC(c1cccc(S(=O)(=O)N3CCCC3)c1)=NO2 (stereo not drawn)	0%	.	-28%	-117*	5%	10%[10 µM]
CC1COC(=O)C(NNc2ccc(Cl)c(Cl)c2)=N1 (stereo not drawn)	1%	.	-13%	.	-5%	?
Cc1ccccc1N(CC(=O)N/N=C/c1cc(C)n(-c2ccccc2C)c1C)S(C)(=O)=O	8%[38.3 µM]	8	18µM*	-23	?	-6%
COc1cc(C2CC(=O)NC3=C2C(=O)CC(C)(C)C3)ccc1O (stereo not drawn)	19%[38.3 µM]	1	?	?	0%[46.1 µM]	?
COc1ccccc1OCCC(=O)OCC(=O)Nc1ccc(Br)cc1	-11%	3	4%	16	8%	-20%[10 µM]
